# Test results published in the supplement of paper PMC8728848.
# About 410 targets per protein were measured; listed, in parts, are those with the strongest signals and a random draw of the rest.
# B1: HPA (Helix pomatia), Q2F1K8 (protein)
# chain: MQAFYSGLLLLCVVAFAAAQRVQSGKIDCGNDAGWAKVPSDDPGRDNTRELAKNITFASPYCRPPVVLLSITQLDVEQSQNLRVIARLYSVSPTGFKASCYTWHNTKVYSMSISWISIENY
# Assays:
# Test in all cases: glycan array binding signal (z-score within array); higher = stronger binding
# Details in all cases: glycan notation: IUPAC condensed, linker removed
# [1] = biological target: Gal(b1-4)GlcNAc(b1-3)[Gal(b1-4)GlcNAc(b1-6)]GalNAc
# In short: (§1)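 The binding signal is a Z-score computed within each array and averaged over linkers. Arrays of the same protein sequence at different concentrations or buffers were also averaged together. Data originate from 3228 arrays in the Consortium for Functional Glycomics database, kept only where the protein sequence was available.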
# [2] = biological target: Gal(b1-4)GlcNAc(b1-6)[Gal(b1-3)]GalNAc
# In short: as §1
# Gal6S(b1-3)GlcNAc6S = biological target: Gal6S(b1-3)GlcNAc6S
# In short: as §1
# GalNAc(a1-3)Gal = biological target: GalNAc(a1-3)Gal
# In short: as §1
# GalNAc(a1-3)GalNAc = biological target: GalNAc(a1-3)GalNAc
# In short: as §1
# [3] = biological target: GalNAc(a1-3)GalNAc(a1-3)Gal(a1-4)Gal(b1-4)GlcNAc
# In short: as §1
# [4] = biological target: GalNAc(a1-3)GalNAc(b1-3)Gal(a1-4)Gal(b1-4)Glc
# In short: as §1
# GalNAc(b1-3)GalNAc = biological target: GalNAc(b1-3)GalNAc
# In short: as §1
# [5] = biological target: GlcA3S(b1-3)Gal(b1-4)GlcNAc(b1-3)Gal(b1-4)Glc
# In short: as §1
# [6] = biological target: GlcNAc(b1-2)Man(a1-3)[GlcNAc(b1-4)][GlcNAc(b1-2)Man(a1-6)]Man(b1-4)GlcNAc(b1-4)[Fuc(a1-6)]GlcNAc
# In short: as §1
# [7] = biological target: GlcNAc(b1-4)GlcNAc(b1-4)GlcNAc(b1-4)GlcNAc(b1-4)GlcNAc
# In short: as §1
# [8] = biological target: GlcNAc(b1-6)Gal(b1-4)GlcNAc
# In short: as §1
# GlcNAc3Prop(b1-4)GlcNAc = biological target: GlcNAc3Prop(b1-4)GlcNAc
# In short: as §1
# Kdn(a2-6)Gal(b1-4)GlcNAc = biological target: Kdn(a2-6)Gal(b1-4)GlcNAc
# In short: as §1
# [9] = biological target: Man(a1-2)Man(a1-3)[Man(a1-2)Man(a1-6)]Man
# In short: as §1
# [10] = biological target: Neu5Ac(a2-3)Gal(b1-3)GalNAc6S
# In short: as §1
# [11] = biological target: Neu5Ac(a2-3)Gal(b1-3)GlcNAc(b1-2)Man(a1-3)[Neu5Ac(a2-3)Gal(b1-3)GlcNAc(b1-2)Man(a1-6)]Man(b1-4)GlcNAc(b1-4)GlcNAc
# In short: as §1
# [12] = biological target: Neu5Ac(a2-3)Gal(b1-3)GlcNAc6S
# In short: as §1
# [13] = biological target: Neu5Ac(a2-3)Gal(b1-3)[Fuc(a1-4)]GlcNAc(b1-3)Gal(b1-4)[Fuc(a1-3)]GlcNAc
# In short: as §1
# [14] = biological target: Neu5Ac(a2-3)Gal(b1-4)GlcNAc(b1-2)Man
# In short: as §1
# [15] = biological target: Neu5Ac(a2-3)Gal(b1-4)GlcNAc(b1-2)[Neu5Ac(a2-3)Gal(b1-4)GlcNAc(b1-6)]Man(a1-6)[Neu5Ac(a2-3)Gal(b1-4)GlcNAc(b1-2)Man(a1-3)][GlcNAc(b1-4)]Man(b1-4)GlcNAc(b1-4)GlcNAc
# In short: as §1
# [16] = biological target: Neu5Ac(a2-3)Gal(b1-4)[Fuc(a1-3)]GlcNAc(b1-3)Gal(b1-4)GlcNAc
# In short: as §1
# [17] = biological target: Neu5Ac(a2-3)Gal6S(b1-4)GlcNAc
# In short: as §1
# [18] = biological target: Neu5Ac(a2-3)[Neu5Ac(a2-6)]GalNAc
# In short: as §1
# [19] = biological target: Neu5Ac(a2-6)Gal(b1-4)GlcNAc(b1-3)Gal(b1-4)GlcNAc(b1-2)Man(a1-3)[Neu5Ac(a2-6)Gal(b1-4)GlcNAc(b1-3)Gal(b1-4)GlcNAc(b1-2)Man(a1-6)]GalNAc
# In short: as §1
# [20] = biological target: Neu5Ac(a2-6)GalNAc(b1-4)GlcNAc6S
# In short: as §1
# [21] = biological target: Neu5Ac(a2-6)GlcNAc(b1-4)GlcNAc
# In short: as §1
# [22] = biological target: Neu5Ac(a2-8)Neu5Ac(a2-3)Gal(b1-4)GlcNAc
# In short: as §1
binder,measurement,setting,value
B1,glycan array binding signal (z-score),[1],-0.304
same,glycan array binding signal (z-score),[2],-0.255
same,glycan array binding signal (z-score),Gal6S(b1-3)GlcNAc6S,-0.301
same,glycan array binding signal (z-score),GalNAc(a1-3)Gal,2.85
same,glycan array binding signal (z-score),GalNAc(a1-3)GalNAc,3.28
same,glycan array binding signal (z-score),[3],3.71
same,glycan array binding signal (z-score),[4],7.34
same,glycan array binding signal (z-score),GalNAc(b1-3)GalNAc,0.839
same,glycan array binding signal (z-score),[5],-0.351
same,glycan array binding signal (z-score),[6],-0.214
same,glycan array binding signal (z-score),[7],-0.314
same,glycan array binding signal (z-score),[8],-0.35
same,glycan array binding signal (z-score),GlcNAc3Prop(b1-4)GlcNAc,-0.979
same,glycan array binding signal (z-score),Kdn(a2-6)Gal(b1-4)GlcNAc,-0.242
same,glycan array binding signal (z-score),[9],-0.231
same,glycan array binding signal (z-score),[10],-0.272
same,glycan array binding signal (z-score),[11],-0.195
same,glycan array binding signal (z-score),[12],-0.281
same,glycan array binding signal (z-score),[13],-0.105
same,glycan array binding signal (z-score),[14],-0.116
same,glycan array binding signal (z-score),[15],-0.361
same,glycan array binding signal (z-score),[16],0.04
same,glycan array binding signal (z-score),[17],-0.242
same,glycan array binding signal (z-score),[18],-0.294
same,glycan array binding signal (z-score),[19],0.201
same,glycan array binding signal (z-score),[20],-0.275
same,glycan array binding signal (z-score),[21],-0.359
same,glycan array binding signal (z-score),[22],-0.323
